Data reported in the antibiotic and cytotoxicity screens of Wong et al. (2023).
Screen size: about 39,000 compounds; about 1,500 (3.8%) were called active. The entries come from a sample that favours actives as a whole.

Each molecule was assayed on HSkMC (human skeletal muscle cells) (assay: cytotoxicity call (relative viability < 0.9)). Settings: 10 µM.

Row | SMILES | cytotoxicity call
1 | C[C@@H]1CN([C@@H](C)CO)C(=O)c2cc(NC(=O)Nc3ccc4c(c3)OCO4)ccc2O[C@@H](C)CCCCO[C@H]1CN(C)C(=O)c1ccccc1 | inactive
2 | C[C@@H]1CN([C@H](C)CO)C(=O)c2cccc(NC(=O)c3nc4ccccc4s3)c2O[C@@H]1CN(C)C(=O)Nc1cccc2ccccc12 | inactive
3 | C[C@H](CO)N1C[C@H](C)[C@@H](CN(C)Cc2ccc(C(=O)O)cc2)OCCCC[C@H](C)Oc2ccc(NC(=O)C3CCCCC3)cc2C1=O | inactive
4 | C[C@H]1CN([C@@H](C)CO)C(=O)Cc2cc(NC(=O)Cn3cnnn3)ccc2O[C@H]1CN(C)Cc1ccncc1 | inactive
5 | CCS(=O)(=O)NCC[C@H]1CC[C@H](NC(=O)Cc2ccccn2)[C@H](CO)O1 | inactive
6 | C[C@@H]1CN([C@H](C)CO)C(=O)Cc2cc(NC(=O)CCCCCC(=O)Nc3ccccc3N)ccc2O[C@H]1CN(C)Cc1ccc(C(F)(F)F)cc1 | inactive
7 | C=CCC[C@H](Cc1ccc(F)cc1)C(=O)O[C@H](CNC(=O)[C@H](CC=C)CC(=O)N(CCO)Cc1ccccc1)c1ccccc1 | inactive
8 | C[C@H]1CN([C@@H](C)CO)C(=O)c2cccc(NC(=O)NC3CCCCC3)c2O[C@H]1CN(C)C(=O)Nc1ccc(C(F)(F)F)cc1 | active
9 | O=[N+]([O-])c1ccc(/C=C/CN(C/C=C/c2ccc([N+](=O)[O-])cc2)CCCNS(=O)(=O)c2cccc3cnccc23)cc1 | inactive
10 | C[C@@H]1CN([C@H](C)CO)C(=O)c2cc(NS(C)(=O)=O)ccc2O[C@@H]1CN(C)C(=O)Nc1ccc(C(F)(F)F)cc1 | inactive
11 | COc1ccc(NC(=O)N(C)C[C@H]2OCc3cnnn3CCCC(=O)N([C@H](C)CO)C[C@@H]2C)c(OC)c1 | inactive
12 | C=CCC[C@H](Cc1ccc(F)cc1)C(=O)OC[C@@H](Cc1c[nH]c2ccccc12)NC(=O)[C@H](CC=C)CC(=O)N(CCO)Cc1ccccc1 | active
13 | C[C@@H]1CN([C@@H](C)CO)C(=O)c2cccc(NC(=O)Nc3ccccc3)c2O[C@H]1CN(C)Cc1ccc(Cl)c(Cl)c1 | inactive
14 | COc1cc2ncnc(Oc3cccc(NC(=O)Nc4cc(C(C)(C)C(F)(F)F)on4)c3)c2cc1OC | inactive
15 | C[C@H]1CN([C@@H](C)CO)C(=O)c2cc(C#Cc3ccncc3)cnc2O[C@@H]1CN(C)S(=O)(=O)c1ccccc1F | inactive
16 | C[C@@H]1CN([C@H](C)CO)C(=O)Cc2cc(NC(=O)CCN3CCOCC3)ccc2O[C@@H]1CN(C)C(=O)Nc1ccccc1 | inactive
17 | C[C@@H]1CCCCO[C@@H](CN(C)C(=O)Nc2cccc3ccccc23)[C@@H](C)CN([C@H](C)CO)C(=O)c2cc(NS(=O)(=O)c3ccc(F)cc3)ccc2O1 | inactive
18 | C[C@@H]1CN([C@@H](C)CO)C(=O)Cc2cc(NC(=O)Nc3ccc(C(F)(F)F)cc3)ccc2O[C@H]1CN(C)Cc1ccc(C(F)(F)F)cc1 | active
19 | C[C@@H]1CN([C@@H](C)CO)C(=O)Cc2cc(NS(=O)(=O)c3ccc(Cl)cc3)ccc2O[C@@H]1CN(C)Cc1ccc(Oc2ccccc2)cc1 | active
20 | C[C@H](CO)N1C[C@H](C)[C@@H](CN(C)C(=O)Nc2ccc3c(c2)OCO3)OCCCC[C@H](C)Oc2ccc(NC(=O)C3CCCCC3)cc2C1=O | inactive
21 | CC(C)NC(=O)Nc1ccc2c(c1)CC(=O)N([C@H](C)CO)C[C@H](C)[C@H](CN(C)S(=O)(=O)c1ccc(Cl)cc1)O2 | inactive
22 | Cc1ccc(S(=O)(=O)Nc2cccc3c2O[C@@H](CN(C)Cc2ccc(Oc4ccccc4)cc2)[C@@H](C)CN([C@@H](C)CO)C3=O)cc1 | inactive
23 | CC(=O)N(C)C[C@@H]1Oc2ncc(C#C[C@@H](C)O)cc2C(=O)N([C@H](C)CO)C[C@@H]1C | inactive

Row | SMILES | cytotoxicity call
24 | Nc1[nH]ncc1-c1cc(Cl)ccc1Oc1cc(F)c(S(=O)(=O)Nc2cscn2)cc1Cl | inactive
25 | C[C@H]1CN([C@@H](C)CO)C(=O)c2cc(NS(=O)(=O)c3ccc(F)cc3)ccc2O[C@@H]1CN(C)Cc1ccc(Oc2ccccc2)cc1 | inactive
26 | C[C@@H]1CN([C@H](C)CO)C(=O)Cc2cc(NC(=O)Cn3cnnn3)ccc2O[C@@H]1CN(C)Cc1ccccc1 | inactive
27 | C[C@@H]1CN([C@@H](C)CO)C(=O)Cc2cc(NC(=O)Nc3ccc(F)cc3)ccc2O[C@H]1CN(C)Cc1ccc(Cl)c(Cl)c1 | active
28 | COc1ccc(NC(=O)Nc2ccc3c(c2)C(=O)N([C@@H](C)CO)C[C@H](C)[C@@H](CN(C)Cc2ccc(C(F)(F)F)cc2)O3)cc1 | inactive
29 | C[C@H]1CCCCO[C@H](CN(C)S(=O)(=O)c2ccccc2)[C@@H](C)CN([C@@H](C)CO)C(=O)c2cc(NS(=O)(=O)c3cn(C)cn3)ccc2O1 | inactive
30 | CC(C)Cn1cnc2c1c(=O)n(C)c(=O)n2C | inactive
31 | C[C@H]1CN([C@@H](C)CO)C(=O)Cc2cc(NC(=O)c3ccncc3)ccc2O[C@H]1CN(C)S(=O)(=O)c1ccc(F)cc1 | inactive
32 | C[C@@H]1CN([C@H](C)CO)C(=O)c2cc(NC(=O)Nc3ccccc3)ccc2O[C@@H](C)CCCCO[C@H]1CN(C)C(=O)C1CCCCC1 | inactive
33 | C[C@H](CO)N1C[C@H](C)[C@H](CN(C)Cc2ccc(F)cc2)Oc2ncc(C#Cc3cccnc3)cc2C1=O | inactive
34 | O=C(C[C@H]1CC[C@@H]2[C@H](COC[C@@H](O)CN2S(=O)(=O)c2cccc(Cl)c2)O1)N1CCOCC1 | inactive
35 | C[C@H]1CN([C@@H](C)CO)S(=O)(=O)c2ccc(C#Cc3cccc(F)c3)cc2O[C@@H]1CN(C)C(=O)CN1CCOCC1 | inactive
36 | O=C(C[C@H]1C[C@@H]2c3cc(NC(=O)Nc4ccc(C(F)(F)F)cc4)ccc3O[C@@H]2[C@@H](CO)O1)NCc1cc(F)ccc1F | active
37 | Cc1ccc(S(=O)(=O)NC2=NCN(CCN3CCOCC3)CN2)cc1 | inactive
38 | C[C@@H]1CN([C@H](C)CO)C(=O)Cc2cc(NC(=O)Nc3ccc(F)cc3)ccc2O[C@@H]1CN(C)Cc1ccc(Oc2ccccc2)cc1 | active
39 | O=C(C[C@H]1CC[C@@H]2[C@H](COC[C@H](O)CN2S(=O)(=O)c2ccc(Cl)cc2)O1)NCCN1CCCC1 | inactive
40 | C[C@@H]1CN([C@@H](C)CO)C(=O)c2c(c3ccccc3n2C)-c2ccccc2CO[C@@H]1CN(C)Cc1ccc(C(F)(F)F)cc1 | inactive
41 | Cn1cnc(CCNC(=O)C[C@H]2CC[C@@H]3[C@H](COC[C@H](O)CN3C(=O)Nc3ccc(C(F)(F)F)cc3)O2)c1 | inactive
42 | COc1cc(Nc2ncc3c(n2)-c2ccc(Cl)cc2C(c2c(F)cccc2OC)=NC3)ccc1C(=O)O | active
43 | Cc1ccc(S(=O)(=O)N(C)C[C@H]2Oc3ccc(NC(=O)C4CC4)cc3CC(=O)N([C@@H](C)CO)C[C@H]2C)cc1 | inactive
44 | C[C@@H]1CCCCO[C@@H](CN(C)C(=O)NC2CCCCC2)[C@H](C)CN([C@@H](C)CO)C(=O)c2cc(NC(=O)Nc3ccc(C(F)(F)F)cc3)ccc2O1 | inactive
45 | C[C@H](CO)N1C[C@H](C)[C@@H](CN(C)C(=O)CCCN(C)C)OCc2cn(nn2)CCCC1=O | inactive
46 | C[C@@H]1CN([C@@H](C)CO)C(=O)c2c(c3ccccc3n2C)-c2ccccc2CO[C@@H]1CN(C)Cc1ccccc1C(F)(F)F | active
